The list is not random: actives were taken first. Their share in the collection is about 2.9%.
TRPML1 ag: qHTS for Agonists of the Human Mucolipin Transient Receptor Potential 1 (TRPML1). AID 624414, 2012. Mucolipin-1 (Homo sapiens), Q9GZU1. TRPML1-expressing cells, Ca2+ dye fluorescence, FDSS. activation, % (concentration not given with the values). 0.12% of 410,000 active; in the data active = activation above about 50%; inconclusive = mostly about 30% to 49%; also: 0% is about no effect
Target sequence (Q9GZU1 whole entry, looked up): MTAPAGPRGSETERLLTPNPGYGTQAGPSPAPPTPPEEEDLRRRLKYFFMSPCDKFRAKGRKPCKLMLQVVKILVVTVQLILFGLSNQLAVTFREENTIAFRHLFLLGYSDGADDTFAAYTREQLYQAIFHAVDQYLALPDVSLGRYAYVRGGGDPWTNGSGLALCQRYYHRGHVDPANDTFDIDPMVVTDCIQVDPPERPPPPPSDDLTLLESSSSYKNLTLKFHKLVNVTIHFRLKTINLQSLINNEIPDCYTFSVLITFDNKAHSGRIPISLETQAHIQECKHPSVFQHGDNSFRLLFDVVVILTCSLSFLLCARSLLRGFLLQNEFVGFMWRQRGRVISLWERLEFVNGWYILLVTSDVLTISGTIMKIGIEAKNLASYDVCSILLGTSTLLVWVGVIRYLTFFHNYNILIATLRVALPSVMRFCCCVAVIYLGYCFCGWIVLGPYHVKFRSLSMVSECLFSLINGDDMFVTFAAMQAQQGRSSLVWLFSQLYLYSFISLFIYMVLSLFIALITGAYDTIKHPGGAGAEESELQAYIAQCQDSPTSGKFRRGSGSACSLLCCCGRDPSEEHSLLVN
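Cells: TRPML1-DL, 1X Tet inducer, ~16 h at 37 degrees C/5% CO2. Dye: ABD Ca8 no-wash + quencher, 45-90 min RT. Read: 10 s baseline, compound add, 110 s agonist phase; 54-4 EC80 (4uM final), 110 s antagonist phase.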
TRPML1 blocker: qHTS for Inhibitors of the Human Mucolipin Transient Receptor Potential 1 (TRPML1). activity change, negative = inhibition, % (no concentration beside the values). TRPML1-inducible cells, Ca2+ dye fluorescence, FDSS; stronger effect = lower value; inhibition of EC80 agonist-evoked calcium signal. Mucolipin-1 (Homo sapiens), Q9GZU1. 0.02% of 390,000 active; in the data active = activity change below about -50%; inconclusive = between about -30% and that limit;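 also: stimulus is agonist 54-4 at its EC80 concentration; % is scaled to controls: 0 for no effect and ±100 for the full control effect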
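TRPML1-DL cells, Tet-induced overnight (~16 h, 37 °C) at 1,500 cells/well, were loaded with Ca8 no-wash dye plus quencher for 45-90 min at room temperature. Compounds were pinned during FDSS kinetic reading; agonist 54-4 at EC80 (4 uM final) then added.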
DRD3 agonist: qHTS of D3 Dopamine Receptor Agonist: qHTS. D(3) dopamine receptor (Homo sapiens), P35462. D3R DiscoveRx beta-arrestin cells, luminescence, 90 min. max activation, %. 0.58% of 410,000 active. AID 652048, 2013; in the data active = max activation above about 30%; also: 0% is about no effect
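Agonist-mode cell screen: cells plated at 1500/well and incubated overnight at 37 °C, then exposed to library compounds for 90 min at 37 °C. Detection reagent was added for 30–60 min at room temperature, and luminescence was read.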
D3 antag: qHTS of D3 Dopamine Receptor Antagonist: qHTS | 2.5% of 360,000 active | D3R cells, DiscoveRx beta-arrestin luminescence, antagonist mode; stronger effect = lower value | max response, negative = inhibition, % | D(3) dopamine receptor (Homo sapiens), P35462; in the data active = max response below about -50%; inconclusive = no clear call, values can overlap the other calls; also: % is scaled to controls: 0 for no effect and ±100 for the full control effect
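Cells plated overnight at 1500 cells/well, then exposed to library compounds with dopamine controls for 90 minutes at 37 degrees C. DiscoveRx reagent added for 30–60 minutes at room temperature; luminescence read, quantitative HTS format.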
An asterisk follows results filed as active; ! = not active in a repeat.

For COc1ccc(C)cc1Nc1n[n+](-c2ccccc2)c(-c2c(Cl)cccc2Cl)s1 the results were TRPML1 ag 2.2, TRPML1 blocker 5.2, DRD3 agonist -52.3 and D3 antag -87.4*.
Screening COc1ccc(F)cc1S(=O)(=O)NCC(c1ccco1)S(=O)(=O)c1ccc(F)cc1 (configuration not stated) returned TRPML1 ag 2.2, TRPML1 blocker 11.2 and DRD3 agonist -2.0.
Screening CCOc1ccc(C(C)(C)C)cc1S(=O)(=O)n1nc(C)cc1C returned TRPML1 ag 0.7, TRPML1 blocker -2.2, DRD3 agonist -0.8 and D3 antag -50.2*.
Screening COc1ccc(C(=O)NCCN2CCN(C(=O)c3ccc(OC)cc3)CC2)cc1 returned TRPML1 ag 0.2, TRPML1 blocker -3.5, DRD3 agonist -14.5 and D3 antag -83.5*.
For COc1ccc(CCNC(=O)Cc2c(C)c3ccc(O)c(C)c3oc2=O)cc1OC the results were TRPML1 ag 1.6, TRPML1 blocker 8.7 and DRD3 agonist 37.9*.
For CSc1ccc(CN2CCC(C)(Oc3ccccc3C)C2)cc1 (configuration not stated) the results were TRPML1 ag -0.6, DRD3 agonist -9.9 and D3 antag inconclusive.
Screening CC1=NN(c2ccccc2)C(=O)/C1=C/C=C/C=C/N(C)C returned TRPML1 ag 1.6, TRPML1 blocker -4.2, DRD3 agonist -15.8 and D3 antag -69.0*.
Nc1ccc(S(=O)(=O)NC2(C(F)(F)F)NC(=O)N(c3cccc(Cl)c3)C2=O)cc1 (configuration not stated) was read as TRPML1 ag -0.2, TRPML1 blocker -7.7 and DRD3 agonist -2.0.
CC1(C)CC(=O)C(N=Nc2cccc([N+](=O)[O-])c2)=C(O)C1 was read as TRPML1 ag 0.4, TRPML1 blocker 27.7, DRD3 agonist -18.1 and D3 antag -67.2*.
Screening Clc1cc2cccnc2c2ccccc12 returned TRPML1 ag -1.1, TRPML1 blocker 16.4, DRD3 agonist -2.7 and D3 antag -23.8.
Screening COc1ccc(OC)c(CNS(=O)(=O)c2c(C(=O)N3CCC(C)CC3)c(C)n(C)c2C)c1 returned TRPML1 ag 1.9, TRPML1 blocker -19.8 and DRD3 agonist 11.6.
`Cn1c(=O)c2c(nc(CN3CCOCC3)n2CCCc2ccccc2)n(C)c1=O` gave TRPML1 ag 0.0, TRPML1 blocker 9.7, DRD3 agonist 3.3 and D3 antag 8.4.
`COc1ccc(NC(=O)c2cc(-c3cccnc3)nc3c(C)c(C)ccc23)c(OC)c1` gave TRPML1 ag -0.3, TRPML1 blocker 16.2, DRD3 agonist 48.2* and D3 antag 21.8.
Screening Cc1cccc(C)c1NC(=O)CSc1ncc2c(n1)-c1ccc(Cl)cc1N(Cc1ccccc1)S2(=O)=O returned TRPML1 ag -0.9, TRPML1 blocker 6.9 and DRD3 agonist 2.1.
`O=C(c1cc2ccccc2[nH]1)c1cc2cc(O)ccc2[nH]1` gave TRPML1 ag -0.8.
Screening O=C(CN1CCN(c2ccccn2)CC1)N1c2ccccc2Sc2ccc(C(F)(F)F)cc21 returned TRPML1 ag 0.8, TRPML1 blocker 12.5, DRD3 agonist -8.6 and D3 antag -62.1*.
For CCN(CC)/[N+]([O-])=N/OCOC(=O)c1ccccc1OC(C)=O the results were TRPML1 ag 1.6 and TRPML1 blocker -6.2.
COc1cccc(N=c2oc3cc(O)ccc3cc2C(=O)NCC2CCCO2)c1 (configuration not stated) was read as TRPML1 ag 1.2, TRPML1 blocker 11.5, DRD3 agonist 31.0* and D3 antag 14.3.
For CCOC(=O)CCCC(=O)N1CCN(/[N+]([O-])=N/Oc2ccc([N+](=O)[O-])cc2[N+](=O)[O-])CC1 the results were TRPML1 ag 1.9 and TRPML1 blocker -10.3.
`CCn1c(=S)sc2c(=O)n(CC(=O)Nc3ccccc3)c(C)nc21` gave TRPML1 ag -0.4, TRPML1 blocker -7.9, DRD3 agonist -8.3 and D3 antag -28.6.
Screening Cc1ccc2cc(CCNC(=O)c3ccco3)c(=O)[nH]c2c1 returned TRPML1 ag 0.0, TRPML1 blocker -13.5, DRD3 agonist 5.8 and D3 antag -102.6*.
Screening Cc1ccc(C)c(-c2ccc(=O)n(C(C)C(=O)Nc3ccccc3C(F)(F)F)n2)c1 (configuration not stated) returned TRPML1 ag 1.8, TRPML1 blocker 8.2 and DRD3 agonist -9.5.
`COc1ccc2nc3n(c(=O)c2c1)-c1cc2ccccc2cc1C(=O)NC3Cc1ccc(O)cc1` (configuration not stated) gave TRPML1 ag -0.5, TRPML1 blocker -11.0, DRD3 agonist -1.6 and D3 antag -30.0.
`Clc1cccc2c3c([nH]c12)CCNC3` gave TRPML1 ag -0.9, TRPML1 blocker 8.2, DRD3 agonist -44.1 and D3 antag -60.1*.
`Cc1ccc(-n2sc3ccccc3c2=O)cc1` gave TRPML1 ag 2.7, TRPML1 blocker 18.2, DRD3 agonist -9.3 and D3 antag -16.7.
Screening O=C(NCc1ccc(F)cc1)C1CCN(S(=O)(=O)c2ccc3c(c2)CCCN3C(=O)C2CCC2)CC1 returned TRPML1 ag 0.7, TRPML1 blocker 5.7 and DRD3 agonist 6.1.
`CCCC/C=C/[C@@H](c1ccccc1)C1COC(=O)CC1O` (some centres not stated) gave TRPML1 ag 0.6 and TRPML1 blocker 3.4.
Screening Cc1ccccc1C(=O)Nc1cccc(OCc2cc(=O)n3cccc(C)c3n2)c1 returned TRPML1 ag 0.1, TRPML1 blocker -6.0 and DRD3 agonist -11.0.
Screening COc1ccc(C(=O)N2CCN(CCNC(=O)C(=O)Nc3ccc(F)cc3)CC2)cc1 returned TRPML1 ag 0.2, TRPML1 blocker 21.1, DRD3 agonist -8.2 and D3 antag -9.4.
CN(C)CCC(=O)N1C/C(=C/c2ccccc2)C(=O)/C(=C\c2ccccc2)C1 was read as TRPML1 ag 1.8, TRPML1 blocker 6.8, DRD3 agonist -23.6 and D3 antag -85.3*.
For O=C(OCCN1CCN(c2ncc(C(F)(F)F)cc2Cl)CC1)c1ccc(F)cc1 the results were TRPML1 ag -0.4, TRPML1 blocker 9.6, DRD3 agonist -20.2 and D3 antag inconclusive.
`Cc1ccc(-n2ncc(C#N)c2/N=C/N2CCN(C)CC2)cc1` gave TRPML1 ag 7.0, TRPML1 blocker 4.0, DRD3 agonist 2.0 and D3 antag -75.9*.
For COc1ccc2c(=O)cc(CO)oc2c1 the results were TRPML1 ag -0.9, TRPML1 blocker 4.1, DRD3 agonist 37.7* and D3 antag 0.0.
Screening Nc1c(C(=O)NCc2ccco2)c2nc3ccccc3nc2n1CCc1ccc(F)cc1 returned TRPML1 ag -0.4, TRPML1 blocker -8.3, DRD3 agonist -8.0 and D3 antag -62.9*.
Screening CCc1ccc(Nc2n[n+](-c3ccccc3)c(-c3c(Cl)cccc3Cl)s2)cc1 returned TRPML1 ag -1.1, TRPML1 blocker 41.4, DRD3 agonist -30.1 and D3 antag -5.0.

Assay outcomes (PubChem BioAssay)
